From PubChem
ssDAF-12 act: S. stercoralis DAF-12 nuclear receptor activators, primary screen, cell-based, luminescence, HEK293, GRIP1 co-expression, lit1-tk-luc | HEK293 ssDAF-12/GRIP1 lit1-tk-luc reporter; % of 3 µM dafachronic acid response | activation, % at 6.8 µM | AID 652126, 2013 | Nuclear hormone receptor DAF-12 (Strongyloides stercoralis) | hit rate 1% among 370,000;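 active = activation above the mean over all tested compounds plus 3 SD, cut at about 0.9% in these data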;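 note: 0% = DMSO-only wells and 100% = 3 µM delta7-dafachronic acid wells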
hgDAF-12 ag: H. glycines DAF-12 receptor agonists, primary screen, cell-based, luminescence, HEK293, GAL4 fusion, UAS-luciferase | AID 687014, 2013 | activation, % at 6.8 µM | HEK293 GAL4-hgDAF12 UAS-luciferase reporter, agonist luminescence; normalized to butyrate control | Nuclear hormone receptor DAF-12 (Heterodera glycines), GAL4 fusion | hit rate 1.8% among 370,000;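 active = activation above a cutoff set at the mean of all screened compounds plus 3 SD, cut at about 10% in these data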;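 note: 0% = DMSO wells and 100% = sodium butyrate wells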
hcDAF-12 act: H. contortus DAF-12 nuclear receptor activators, primary screen, cell-based, luminescence, HEK293, lit1-tk-luc reporter; activation, % at 6.8 µM; HEK293 hcDAF-12 lit1-tk-luc reporter; 0% DMSO, 100% Δ7-dafachronic acid; hit rate 1.4% among 370,000;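 active = activation above the mean of all tested compounds plus 3 SD, cut at about 5.5% in these data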;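 note: 100% = response to 3 µM Δ7-dafachronic acid high control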
DAX1 inh-1: DAX1 (NR0B1) inhibitors, primary screen, cell-based, HEK293, Gal4-DAX1, luciferase luminescence; inhibition, % at 6.75 µM; hit rate 0.99% among 340,000; AID 504766, 2011; Nuclear receptor subfamily 0 group B member 1 (Homo sapiens), P51843; HEK293 Gal4-DAX1 luciferase reporter;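 active = inhibition above the mean over all tested compounds plus 3 SD, cut at about 4.2% in these data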;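 note: 0% = DAX1-transfected cells with DMSO and 100% = empty-vector control cells with DMSO; inhibition shows as a rise in luminescence from relieved DAX1 repression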
Target sequence (P51843 207-470 limits assumed): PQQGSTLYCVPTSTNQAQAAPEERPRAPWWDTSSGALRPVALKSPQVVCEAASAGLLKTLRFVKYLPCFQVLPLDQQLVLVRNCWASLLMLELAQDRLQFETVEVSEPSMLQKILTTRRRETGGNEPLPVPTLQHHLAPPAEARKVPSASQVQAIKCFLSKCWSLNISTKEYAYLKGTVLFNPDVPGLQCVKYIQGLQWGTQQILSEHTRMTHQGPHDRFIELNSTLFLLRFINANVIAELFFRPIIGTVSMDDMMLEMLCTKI
DAX1 inh-2: DAX1 (NR0B1) inhibitors on StAR promoter, primary screen, cell-based, luminescence, SF-1 (NR5A1), full-length DAX-1; HEK293T StAR-luciferase reporter, SF-1/DAX-1 repression relief; hit rate 1.1% among 370,000; inhibition, % at 6.8 µM; AID 652010, 2013;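 active = inhibition above the mean over all tested compounds plus 3 SD, cut at about 3.6% in these data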;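 note: 0% = DAX-1 cells with DMSO and 100% = cells lacking DAX-1 with DMSO; higher inhibition means more luminescence from relief of DAX-1 repression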
* hit, by the source's call; . = not tested or not shown. Only some compounds are listed: those with a hit (about 4.1% of all), similar ones and a draw of the others.

SMILES	ssDAF-12 act	hgDAF-12 ag	hcDAF-12 act	DAX1 inh-1	DAX1 inh-2
CCN1CCCCC(NC(=O)c2ccc(F)c(F)c2)C1=O (centres undefined)	-1	2	1	.	0
NC(=S)Nc1nc2ccccc2[nH]c1=O	1	0	5.8*	.	0
O=S(=O)(c1sccc1Br)n1c(CN2CCOCC2)nc2ccccc21	-2	-2	-3	.	0
O=C(NCc1ccc2c(c1)OCO2)c1ccc(N2CCCC2=O)cc1	-1	-1	-1	1	2
Nc1[nH]c2cc([N+](=O)[O-])ccc2c1-c1ccccn1	0	4	1	0	-1
O=C(CNC(=O)c1cccs1)OCC(=O)c1ccc(Cl)cc1	12*	-1	-1	-1	0
Cc1cc(C(=O)Nc2ccc(N3CCOCC3)c(Cl)c2)c(C)o1	-1	1	2	4.2*	0
COc1ccc2ccccc2c1/C=N/n1cnnc1	0	5	6.5*	0	0
O=C(CCNC(=O)N1CC(=O)Nc2ccccc21)NCc1cccc(Cl)c1	-1	4	0	3	4.4*
c1ccc(NC(c2ccccc2)c2ccncc2)cc1 (centres undefined)	1.4*	1	0	2	0
CC1CC(C)CN(C(=O)c2cccc(N3C(=O)c4ccccc4C3=O)c2)C1 (centres undefined)	-1	-1	0	0	4.3*
CCn1c(=O)c(C(=O)CC#N)c(N)n(Cc2ccccc2)c1=O	-1	-3	-2	4.9*	1
Cc1ccc(C(=O)NCC(=O)Nc2ccc3c(c2)CCC3)cc1C	0	3	0	1	1
Nc1ccccc1S(=O)(=O)NC1=NCCCCC1	0	-3	1	4.4*	0
COc1cccc(NC(=O)Nc2ccc(CC(=O)O)cc2)c1	-1	-5	-1	0	0
CC(=O)NC(c1ccccc1)c1nc(-c2cc(F)cc(F)c2)cs1 (centres undefined)	-2	-3	-2	.	0
CCOC(=O)CSc1nc2sc3c(c2c(=O)n1-c1ccc(C)cc1)CCN(C)C3	0	0	6.1*	-1	0
CCOc1ccc(-n2ccc(=O)c(C(=O)Nc3ccc(S(=O)(=O)Nc4ncccn4)cc3)n2)cc1	-1	-1	-3	1	0
C=C(C)c1cccc(C(C)(C)NC(=O)Nc2nnc(C(C)C)s2)c1	-2	-1	-1	-1	0
O=c1c2cc(N3CCOCC3)ccc2[nH]c(=S)n1CCCN1CCCCCC1	0	1	-1	1	2
Cc1nc2ccccn2c1/C(O)=C1\C(=O)C(=O)N(CCN(C)C)C1c1ccco1 (centres undefined)	-1	2	2	5.2*	0
CCOC(=O)N1CCN(S(=O)(=O)c2ccc(C(=O)N(CCCN(C)C)c3nc4ccc(OC)cc4s3)cc2)CC1	0	-1	2	-1	3.6*
COC(=O)c1[nH]c2c(c1C)C(=O)CCC2	0	0	0	0	0
Cc1ccc(N/C=C/C(=O)c2ccco2)c(O)c1	-2	0	-1	6.1*	1
CCN(CC)CCCn1c2c(c(SCC(=O)Nc3ccccc3Cl)nc1=O)CCC2	-1	0	1	0	2
SMILES	ssDAF-12 act	hgDAF-12 ag	hcDAF-12 act	DAX1 inh-1	DAX1 inh-2
C=CCSC1=N/C(=C/c2ccsc2)C(=O)N1c1ccccc1	-2	0	-1	5.0*	0
NC(=O)c1cc2ccccc2o/c1=N/NC(=O)c1cccs1	-1	3	0	1	-2
COCCc1nc2ccc(C(=O)N3CCCCC3COC)cc2o1 (centres undefined)	0	1	-3	1	1
Cc1ccc(Cc2c(C3CCCCC3)nc3c4ccccc4ccn23)cc1	-1	-1	1	.	-1
COc1ccc(CNC(=O)CN(c2cccc([N+](=O)[O-])c2)S(C)(=O)=O)cc1	0	13*	1	0	0
Cc1[nH]c2ccccc2c1/C=N/NC(=O)CCC(=O)Nc1ccccc1	-1	-1	2	0	0
CCCC[C@H](C(=O)N(C)c1cccc(OC)c1)[C@@H](O)c1ccc(C(C)=O)cc1	0	3	-3	.	-1
Nc1[nH]c(C(=O)c2ccccc2)c(-c2cccnc2)c1C(=O)c1ccccc1	-1	-2	-1	.	0
Cc1cc(C(=O)OCC(=O)NCc2ccccc2)c(C)o1	0	2	-1	-1	2
S=C1NC2=C(CCCC2=C2SCCCS2)C(c2ccccc2)N1 (centres undefined)	-1	-3	-1	-1	0
CCC(=O)c1ccc(OCC(=O)Nc2nc(C)cs2)cc1	0	12*	1	3	2
O=C(Nc1cc2c(cc1Br)OCCCO2)c1ccccc1	1	11*	4	3	2
O=C(c1cccs1)N1CCn2c1nc1ccccc12	-1	7	5	2	4.3*
O=C(Nc1ccc(N2CCOCC2)c(Cl)c1)c1ccccc1F	0	8	2	3	3.7*
Cc1ccc2[nH]c(=O)c(NC(N)=S)nc2c1	0	0	-1	0	-1
CN(Cc1ccc(F)cc1)C(=O)c1cccc2c1C(=O)N(Cc1cccnc1)C2	-1	0	0	.	1
CCOc1ccccc1C=NN=Cc1ccccc1O	1.1*	-1	0	6.8*	0
Cc1ccccc1NC(=O)Nc1nc2ccc(S(C)(=O)=O)cc2s1	-1	8	2	9.0*	0
O=S(=O)(Nc1nc2ccccc2nc1N1CCN(c2ccccn2)CC1)c1ccc(Cl)cc1	-1	2	0	1	0
CC(C)C[C@H]1CNC(=O)C(=O)N1CC1CCN(CCC(C)c2ccccc2)CC1 (some centres undefined)	-1	-3	-1	.	1
NC(=O)CSc1nnc(Cn2c(=O)sc3ccccc32)n1CCc1ccccc1	-1	-2	0	4.5*	0
